Here are results for 40 compounds from PubChem BioAssay (NCATS).

The structures appear in SMILES notation. “And” between values parts separate entries of the source, which are not always exact repeats. Equal entries are not always repeated. Records with an inconclusive call do not appear. A call without a number means that no potency is given here. The source made the active and inactive calls. Calls follow the shape of the dose curve; as a rule, active = well fitted cell-killing curve with a large enough effect; inconclusive = small, poorly fitted or top-dose-only effect, or effect the other way; inactive = no such curve, though single readings can be large or run the other way.
Potency is read from the fitted curve at half-maximal effect.

This assay in a line: Viability qHTS for spleen associated tyrosine kinase inhibitor (SYKi) drug resistant MV4-11 cells (AID 1963824). Also: nearly all actives have a fitted effect of over 35% in size. The following applies: SYKi-resistant MV4-11 viability, CellTiter-Glo, 72 h; series mostly up to 45 µM. The text has this:
Department of Medicine, Hematology/Oncology
University Hospital Frankfurt, Germany.
Trials have shown promising clinical activity of the selective SYK inhibitor entospletinib in patients with high expressing HOXA9/MEIS1 acute leukemias. As the development of resistance mechanisms is a common problem in the use of targeted drugs, we performed a chemical library screen to identify drug sensitivities in SYK inhibitor resistant AML cells. […] Glucocorticoids are potent immunosuppressants which work in part by inhibiting the transcription of cytokine genes.
Described herein is a viability screen to look for activity in the SYK inhibitor drug resistant cell line against four NCATS compound libraries (MIPE 5.0, NPC, NPACT, and Kinase) totaling 11372 compounds. Active hits were reacquired for confirmation and further secondary assay testing.
SEQUENCE No. (e.g., 1, 2, 3, etc.); […] (e.g., Cells, Incubation, Reagent, etc.); VALUE; DESCRIPTION.
1; Media; 2uL; white, solid-bottom Corning assay plate.
2; Compounds; 23nL; Echo acoustic dispenser.
3; Cell; 5uL; 500 cells per well.
4: Incubation; 72hr; 37 C, 5% CO2, 95% humidity.
5; Reagent; 3uL; CellTiter-Glo reagent (Promega).
6; Incubation; 10min; room temperature.
7; Detection; Luminescence; ViewLux plate reader (PerkinElmer).
NOTES (numbers refer to Sequence numbers above
1. Quantitative high-throughput screening (qHTS) of small molecule compounds was conducted on drug resistant SYKi MV4-11 cell line.
2. Twenty-three nanoliter of small molecule compounds were added to each assay plates using the Echo acoustic dispenser (Beckman Coulter).
3. Cells were seeded into the assay plates at a final density of 500 cells in 5uL of media per well using the Multidrop Combi dispenser.
4. Plates were covered with stainless steel gasketed lids and incubated for 72 hours at standard cell culture conditions.
5. Viability was assessed by adding 3uL of CellTiter-Glo detection reagent (Promega).
6. Plates were covered with gasket lids and incubated for 10 minutes at room temperature.
7. Luminescence was measured on a ViewLux plate reader (PerkinElmer).
In general terms: qHTS replaces the single test concentration by a dilution series.
On to `NC(=O)Cc1cccc(C(=O)c2ccccc2)c1N`, for which the Potency entry was “inactive”.
Regarding `OC[C@@]1(O)CO[C@@H](OC[C@H]2O[C@@H](Oc3ccccc3)[C@H](O)[C@@H](O)[C@@H]2O)[C@@H]1O`, the Potency entry is “inactive”.
For the compound `N#Cc1cc(NC(=O)Nc2nnc(-c3ccncc3)s2)ccc1-c1cn[nH]c1`, the Potency result is “inactive”.
For the compound `Cc1sccc1Br`, the Potency entry was “inactive”.
Regarding `COc1cc(C(C)C)c2c(c1)S(=O)(=O)N(COc1cc(=O)n3cccc(OCCN4CCCCC4)c3n1)C2=O`, the Potency was 11.8 µM (active).
As for `CCC(C)C(=O)Oc1cc(C)ccc1C1(COC(=O)C(C)C)CO1` (stereo not given), the Potency is 2.02 µM (active).
Regarding `Cc1ccc(C(=O)c2cc(O)c(O)c([N+](=O)[O-])c2)cc1`, the Potency was 23.5 µM (active).
Turning to `O=C(Nc1cc(Oc2cc(F)c(NC(=O)C3(C(=O)Nc4ccc(F)cc4)CC3)cc2F)ccn1)C1CC1`, the Potency was 25.9 nM (active) and 66.1 nM (active).
The figure for `N#Cc1cnc2cnc(NCc3cccnc3)cc2c1Nc1ccc(F)c(Cl)c1` is 3.66 µM (active); for `CCOC(=O)C1=C(N)Oc2ccc(Br)cc2C1C(C#N)C(=O)OCC` (stereo not given) it is 8.33 µM (active) and 11.6 µM (active); for `CN(C)CC/C=C1\c2ccccc2Sc2ccc(Cl)cc21` it is 15 µM (active).
The entry for `O=C1N=C(N2CCOCC2)CN1c1ccc(Cl)cc1` is “inactive”; for `C[C@@H](Nc1cc(F)cc(F)c1)c1cc(C(=O)N(C)C)cc2c(=O)cc(N3CCOCC3)oc12` it is 2.31 µM (active) and 6.61 µM (active); for `CC(C)=CCC[C@](C)(O[C@@H]1O[C@H](CO)[C@@H](O)[C@H](O)[C@H]1O)[C@H]1CC[C@]2(C)[C@@H]1[C@H](O)CC1[C@@]3(C)CC[C@H](O)C(C)(C)C3[C@@H](O[C@@H]3O[C@H](CO)[C@@H](O)[C@H](O)[C@H]3O)C[C@]12C` (stereo not given in full) it is “inactive”.
The entry for `COC(=O)[C@@H]1C2CC3c4[nH]c5ccccc5c4CCN3CC2CC[C@@H]1O` (stereo not given in full) is “inactive”; for `CC1CC(O)CC(C)(C)C1(O)CCO` (stereo not given) it is “inactive”; for `CC(C)(O)C1=CCC23COC(C2)C(O)(C(=O)O)CCC13` (stereo not given) it is “inactive”.
As for `O=C(O)c1ccc2c3c1cccc3c(=O)n1c3ccccc3nc21`, the Potency result is “inactive”.
The entry for `Cc1ccccc1-c1cc(N2CCN(C)CC2)ncc1N(C)C(=O)C(C)(C)c1cc(C(F)(F)F)cc(C(F)(F)F)c1` is “inactive”.
On to `O=C(c1cc(Cc2n[nH]c(=O)c3ccccc23)ccc1F)N1CCN(C(=O)C2CC2)CC1`, for which the Potency is 16.6 µM (active).
The entry for `CC1(C)NC2N(C1=O)c1ccccc1C2(O)CC(C(=O)O)n1cnc2ccccc2c1=O` (stereo not given) is “inactive”; for `C#C[C@]1(O)CC[C@H]2[C@@H]3CCc4cc(OC5CCCC5)ccc4[C@H]3CC[C@@]21C` it is 11.9 µM (active); for `CC(=O)OCC1=C(C(=O)O)N2C(=O)[C@@H](NC(=O)CSc3ccncc3)[C@H]2SC1` it is “inactive”.
The entry for `C=C(C)[C@@H]1CC[C@]2(C)CC[C@]3(C)[C@H](CC[C@@H]4[C@@]5(C)CC[C@H](O)C(C)(C)[C@H]5CC[C@]43C)[C@@H]12` is “inactive”; for `CCOc1cc(N2CCC(O)CC2)ccc1Nc1ncc2c(n1)N(C)c1ccccc1C(=O)N2C` it is 1.03 µM (active); for `CC(C)(O)CNc1nc(Nc2ccnc(C(F)(F)F)c2)nc(-c2cccc(C(F)(F)F)n2)n1` it is 14.8 µM (active).
For the compound `C[C@H](NC(c1cccc(C[P+](=O)O)c1)[C@H](C)O)c1ccc(Cl)c(Cl)c1` (stereo not given in full), the Potency entry was “inactive”.
The figure for `C=C1C(=O)O[C@@H]2[C@H]3O[C@]3(C)CC/C=C(\C)CC[C@@H]12` is 1.86 µM (active).
Take `Nc1nc(-c2nn(Cc3ccccc3F)c3ncccc23)nc(N)c1N1CCOCC1`: the Potency result is “inactive”.
Take `Oc1cccc(C2NC(=S)Nc3cccc(F)c32)c1` (stereo not given): the Potency was 2.91 µM (active).
The entry for `CCC(C)(CN(C)C)OC(=O)c1ccccc1` (stereo not given) is “inactive”.
The figure for `CN(Cc1cnc2nc(N)nc(N)c2n1)c1ccc(C(=O)N[C@@H](CCC(=O)O)C(=O)O)cc1` is 10.6 nM (active) and 46.8 nM (active).
`CN(C)C(N)=NC(=N)N`: the Potency entry is “inactive”.
The entry for `CCn1cc(C(=O)O)c(=O)c2cc(F)c(N3CCNCC3)cc21` is “inactive”.
The figure for `COc1c(Cl)cc2c([nH]c3cnccc32)c1NC(=O)c1cccnc1C` is 18.6 µM (active) and 20.6 µM (active); for `C#Cc1cccc(Nc2ncnc3cc(OC)c(OC)cc23)c1` it is 1.64 µM (active); for `CC[N+](CC)(CC)CCOC(=O)C(C1CCCC1)C1CCCC1` it is 11.9 µM (active).
As to `CC(C)N(CCC(=O)c1ccc2ccccc2c1)Cc1ccccc1`, the Potency is 2.95 µM (active) and 1.84 µM (active).
The entry for `NS(=O)(=O)c1ccc(C(=O)O)cc1` is “inactive”; for `CC1(C)CCC2=C(O1)c1ccccc1C(=O)C2=O` it is 7.42 µM (active).
